# The supplement of paper PMC8728848
# About 410 targets per protein were measured; listed, in parts, are those with the strongest signals and a random draw of the rest.
# Tests used:
# Test in all cases: glycan array binding signal (z-score within array); higher = stronger binding
# Details in all cases: glycan notation: IUPAC condensed, linker removed
# Fuc(a1-2)Gal = target: Fuc(a1-2)Gal
# Outline: (§1)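 Columns mapping to the same glycan were averaged after glycan names were converted to IUPAC-condensed notation. The data come from 3228 arrays in the Consortium for Functional Glycomics database, limited to those with an available protein sequence. Binding is reported as a within-array Z-score averaged across arrays of one protein sequence and across linkers.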
# [1] = target: Fuc(a1-2)Gal(b1-3)GlcNAc6S
# Outline: as §1
# [2] = target: Fuc(a1-2)Gal6S(b1-3)GlcNAc
# Outline: as §1
# [3] = target: Fuc(a1-2)[Gal(a1-3)]Gal(b1-3)GlcNAc
# Outline: as §1
# [4] = target: Fuc(a1-2)[Gal(a1-3)]Gal(b1-3)GlcNAc(b1-3)GalNAc
# Outline: as §1
# [5] = target: Fuc(a1-2)[Gal(a1-3)]Gal(b1-4)[Fuc(a1-3)]Glc
# Outline: as §1
# [6] = target: Fuc(a1-2)[GalNAc(a1-3)]Gal(b1-4)GlcNAc(b1-2)Man(a1-3)[GalNAc(a1-3)[Fuc(a1-2)]Gal(b1-4)GlcNAc(b1-2)Man(a1-6)]Man(b1-4)GlcNAc(b1-4)GlcNAc
# Outline: as §1
# [7] = target: Fuc(a1-3)[Gal(b1-4)]GlcNAc(b1-2)Man(a1-3)[Fuc(a1-3)[Gal(b1-4)]GlcNAc(b1-2)Man(a1-6)]Man(b1-4)GlcNAc(b1-4)[Fuc(a1-6)]GlcNAc
# Outline: as §1
# [8] = target: Fuc(a1-3)[Gal3S(b1-4)]Glc6S
# Outline: as §1
# Fuc(a1-4)GlcNAc = target: Fuc(a1-4)GlcNAc
# Outline: as §1
# Gal(a1-4)Gal(b1-4)GlcNAc = target: Gal(a1-4)Gal(b1-4)GlcNAc
# Outline: as §1
# [9] = target: Gal(a1-4)Gal(b1-4)GlcNAc(b1-3)Gal(b1-4)Glc
# Outline: as §1
# [10] = target: Gal(b1-3)GlcNAc(b1-3)Gal(b1-4)GlcNAc(b1-3)Gal(b1-4)GlcNAc(b1-2)[Gal(b1-3)GlcNAc(b1-3)Gal(b1-4)GlcNAc(b1-3)Gal(b1-4)GlcNAc(b1-6)]Man(a1-6)[Gal(b1-3)GlcNAc(b1-3)Gal(b1-4)GlcNAc(b1-3)Gal(b1-4)GlcNAc(b1-2)Man(a1-3)]Man(b1-4)GlcNAc(b1-4)[Fuc(a1-6)]GlcNAc
# Outline: as §1
# [11] = target: Gal(b1-3)GlcNAc(b1-3)Gal(b1-4)[Fuc(a1-3)]GlcNAc(b1-6)[Gal(b1-3)GlcNAc(b1-3)]Gal(b1-4)Glc
# Outline: as §1
# [12] = target: Gal(b1-3)GlcNAc(b1-6)Gal(b1-4)GlcNAc
# Outline: as §1
# [13] = target: Gal(b1-3)[GlcNAc(b1-6)]GalNAc
# Outline: as §1
# [14] = target: Gal(b1-3)[Neu5Ac(a2-6)]GlcNAc(b1-6)Gal(b1-4)Glc
# Outline: as §1
# [15] = target: Gal(b1-4)GlcNAc(b1-2)Man(a1-3)[Gal(b1-4)GlcNAc(b1-2)Man(a1-6)]Man(b1-4)GlcNAc(b1-4)GlcNAc
# Outline: as §1
# [16] = target: Gal(b1-4)GlcNAc(b1-2)Man(a1-6)[GlcNAc(b1-2)Man(a1-3)]Man(b1-4)GlcNAc(b1-4)GlcNAc
# Outline: as §1
# [17] = target: Gal(b1-4)GlcNAc(b1-3)Gal(b1-4)GlcNAc(b1-2)[Gal(b1-4)GlcNAc(b1-3)Gal(b1-4)GlcNAc(b1-6)]Man(a1-6)[Gal(b1-4)GlcNAc(b1-3)Gal(b1-4)GlcNAc(b1-2)Man(a1-3)]Man(b1-4)GlcNAc(b1-4)GlcNAc
# Outline: as §1
# [18] = target: Gal(b1-4)GlcNAc(b1-3)Gal(b1-4)GlcNAc(b1-3)Gal(b1-4)GlcNAc(b1-3)Gal(b1-4)GlcNAc(b1-2)Man(a1-3)[Gal(b1-4)GlcNAc(b1-3)Gal(b1-4)GlcNAc(b1-3)Gal(b1-4)GlcNAc(b1-3)Gal(b1-4)GlcNAc(b1-2)Man(a1-6)]Man(b1-4)GlcNAc(b1-4)GlcNAc
# Outline: as §1
# [19] = target: Gal(b1-4)GlcNAc(b1-3)Gal(b1-4)GlcNAc(b1-3)Gal(b1-4)GlcNAc(b1-3)Gal(b1-4)GlcNAc(b1-2)Man(a1-3)[Gal(b1-4)GlcNAc(b1-3)Gal(b1-4)GlcNAc(b1-3)Gal(b1-4)GlcNAc(b1-3)Gal(b1-4)GlcNAc(b1-2)Man(a1-6)]Man(b1-4)GlcNAc(b1-4)[Fuc(a1-6)]GlcNAc
# Outline: as §1
# [20] = target: Gal3S(b1-3)[Fuc(a1-4)]GlcNAc
# Outline: as §1
# [21] = target: Gal3S(b1-4)[Fuc(a1-3)]GlcNAc6S
# Outline: as §1
# Gal4S(b1-4)GlcNAc = target: Gal4S(b1-4)GlcNAc
# Outline: as §1
# Gal6S(b1-3)GlcNAc6S = target: Gal6S(b1-3)GlcNAc6S
# Outline: as §1
# Gal6S(b1-4)Glc = target: Gal6S(b1-4)Glc
# Outline: as §1
# Gal6S(b1-4)GlcNAc6S = target: Gal6S(b1-4)GlcNAc6S
# Outline: as §1
# GalNAc(b1-3)Gal = target: GalNAc(b1-3)Gal
# Outline: as §1
# [22] = target: GalNAc(b1-3)Gal(a1-6)Gal(b1-4)Glc
# Outline: as §1
# Glc(a1-6)Glc(a1-6)Glc = target: Glc(a1-6)Glc(a1-6)Glc
# Outline: as §1
# [23] = target: GlcNAc(a1-4)Gal(b1-4)GalNAc
# Outline: as §1
# [24] = target: GlcNAc(b1-2)Man(a1-3)[GlcNAc(b1-2)Man(a1-6)]Man(b1-4)GlcNAc(b1-4)GlcNAc
# Outline: as §1
# [25] = target: GlcNAc(b1-2)Man(a1-3)[GlcNAc(b1-4)][GlcNAc(b1-2)Man(a1-6)]Man(b1-4)GlcNAc(b1-4)GlcNAc
# Outline: as §1
# [26] = target: GlcNAc(b1-2)Man(a1-3)[GlcNAc(b1-4)][GlcNAc(b1-2)Man(a1-6)]Man(b1-4)GlcNAc(b1-4)[Fuc(a1-6)]GlcNAc
# Outline: as §1
# [27] = target: GlcNAc(b1-2)[GlcNAc(b1-4)]Man(a1-3)[GlcNAc(b1-2)Man(a1-6)]Man(b1-4)GlcNAc(b1-4)GlcNAc
# Outline: as §1
# [28] = target: GlcNAc(b1-2)[GlcNAc(b1-6)]Man(a1-6)[GlcNAc(b1-2)Man(a1-3)]Man(b1-4)GlcNAc(b1-4)GlcNAc
# Outline: as §1
# [29] = target: GlcNAc(b1-2)[GlcNAc(b1-6)]Man(a1-6)[GlcNAc(b1-2)Man(a1-3)]Man(b1-4)GlcNAc(b1-4)[Fuc(a1-6)]GlcNAc
# Outline: as §1
# GlcNAc(b1-3)Gal(b1-4)Glc = target: GlcNAc(b1-3)Gal(b1-4)Glc
# Outline: as §1
# [30] = target: GlcNAc(b1-3)Gal(b1-4)GlcNAc(b1-3)[GlcNAc(b1-3)Gal(b1-4)GlcNAc(b1-3)]GalNAc
# Outline: as §1
# Kdn(a2-6)Gal(b1-4)GlcNAc = target: Kdn(a2-6)Gal(b1-4)GlcNAc
# Outline: as §1
# [31] = target: Neu5Ac(a2-3)Gal(b1-3)GalNAc(b1-4)[Neu5Ac(a2-3)]Gal(b1-4)Glc
# Outline: as §1
# [32] = target: Neu5Ac(a2-3)Gal(b1-3)[Fuc(a1-4)]GlcNAc
# Outline: as §1
# [33] = target: Neu5Ac(a2-3)Gal(b1-4)GlcNAc(b1-2)Man(a1-3)[GlcNAc(b1-4)][Neu5Ac(a2-3)Gal(b1-4)GlcNAc(b1-2)Man(a1-6)]Man(b1-4)GlcNAc(b1-4)GlcNAc
# Outline: as §1
# [34] = target: Neu5Ac(a2-3)Gal(b1-4)[Fuc(a1-3)]GlcNAc(b1-3)GalNAc
# Outline: as §1
# [35] = target: Neu5Ac(a2-3)GalNAc(b1-4)GlcNAc
# Outline: as §1
# [36] = target: Neu5Ac(a2-6)Gal(b1-4)GlcNAc(b1-2)Man(a1-3)[GlcNAc(b1-2)Man(a1-6)]Man(b1-4)GlcNAc(b1-4)GlcNAc
# Outline: as §1
# [37] = target: Neu5Ac(a2-6)Gal(b1-4)GlcNAc(b1-2)Man(a1-6)[GlcNAc(b1-2)Man(a1-3)]Man(b1-4)GlcNAc(b1-4)GlcNAc
# Outline: as §1
# [38] = target: Neu5Ac(a2-6)Gal(b1-4)GlcNAc(b1-2)[Neu5Ac(a2-6)Gal(b1-4)GlcNAc(b1-4)]Man(a1-3)[GlcNAc(b1-4)][Neu5Ac(a2-6)Gal(b1-4)GlcNAc(b1-2)[Neu5Ac(a2-6)Gal(b1-4)GlcNAc(b1-6)]Man(a1-6)]Man(b1-4)GlcNAc(b1-4)GlcNAc
# Outline: as §1
# [39] = target: Neu5Ac(a2-6)Gal(b1-4)GlcNAc(b1-6)[Gal(b1-3)]GalNAc
# Outline: as §1
# [40] = target: Neu5Ac(a2-8)Neu5Ac(a2-8)Neu5Ac(a2-3)Gal(b1-4)Glc
# Outline: as §1
# Neu5Ac(b2-6)GalNAc = target: Neu5Ac(b2-6)GalNAc
# Outline: as §1
binder,measurement,setting,value
"LSECtin (Homo sapiens), Q6UXB4 (protein) MDTTRYSKWGGSSEEVPGGPWGRWVHWSRRPLFLALAVLVTTVLWAVILSILLSKASTERAALLDGHDLLRTNASKQTAALGALKEEVGDCHSCCSGTQAQLQTTRAELGEAQAKLMEQESALRELRERVTQGLAEAGRGREDVRTELFRALEAVRLQNNSCEPCPTSWLSFEGSCYFFSVPKTTWAAAQDHCADASAHLVIVGGLDEQGFLTRNTRGRGYWLGLRAVRHLGKVQGYQWVDGVSLSFSHWNQGEPNDAWGRENCVMMLHTGLWNDAPCDSEKDGWICEKRHNC",glycan array binding signal (z-score),Fuc(a1-2)Gal,-0.224
same,glycan array binding signal (z-score),[1],-0.125
same,glycan array binding signal (z-score),[2],-0.129
same,glycan array binding signal (z-score),[3],-0.157
same,glycan array binding signal (z-score),[4],-0.129
same,glycan array binding signal (z-score),[5],-0.135
same,glycan array binding signal (z-score),[6],2.77
same,glycan array binding signal (z-score),[7],-0.124
same,glycan array binding signal (z-score),[8],4.05
same,glycan array binding signal (z-score),Fuc(a1-4)GlcNAc,-0.206
same,glycan array binding signal (z-score),Gal(a1-4)Gal(b1-4)GlcNAc,0.114
same,glycan array binding signal (z-score),[9],-0.084
same,glycan array binding signal (z-score),[10],-0.127
same,glycan array binding signal (z-score),[11],-0.13
same,glycan array binding signal (z-score),[12],-0.137
same,glycan array binding signal (z-score),[13],0.004
same,glycan array binding signal (z-score),[14],-0.085
same,glycan array binding signal (z-score),[15],-0.21
same,glycan array binding signal (z-score),[16],5.9
same,glycan array binding signal (z-score),[17],-0.139
same,glycan array binding signal (z-score),[18],-0.133
same,glycan array binding signal (z-score),[19],-0.123
same,glycan array binding signal (z-score),[20],-0.158
same,glycan array binding signal (z-score),[21],-0.133
same,glycan array binding signal (z-score),Gal4S(b1-4)GlcNAc,-0.143
same,glycan array binding signal (z-score),Gal6S(b1-3)GlcNAc6S,-0.136
same,glycan array binding signal (z-score),Gal6S(b1-4)Glc,-0.141
same,glycan array binding signal (z-score),Gal6S(b1-4)GlcNAc6S,-0.109
same,glycan array binding signal (z-score),GalNAc(b1-3)Gal,-0.182
same,glycan array binding signal (z-score),[22],-0.134
same,glycan array binding signal (z-score),Glc(a1-6)Glc(a1-6)Glc,-0.232
same,glycan array binding signal (z-score),[23],3.23
same,glycan array binding signal (z-score),[24],6.75
same,glycan array binding signal (z-score),[25],6.57
same,glycan array binding signal (z-score),[26],6.3
same,glycan array binding signal (z-score),[27],3.06
same,glycan array binding signal (z-score),[28],7.17
same,glycan array binding signal (z-score),[29],9.94
same,glycan array binding signal (z-score),GlcNAc(b1-3)Gal(b1-4)Glc,-0.109
same,glycan array binding signal (z-score),[30],-0.126
same,glycan array binding signal (z-score),Kdn(a2-6)Gal(b1-4)GlcNAc,-0.149
same,glycan array binding signal (z-score),[31],-0.231
same,glycan array binding signal (z-score),[32],-0.079
same,glycan array binding signal (z-score),[33],-0.14
same,glycan array binding signal (z-score),[34],4.08
same,glycan array binding signal (z-score),[35],-0.22
same,glycan array binding signal (z-score),[36],0.942
same,glycan array binding signal (z-score),[37],5.06
same,glycan array binding signal (z-score),[38],-0.133
same,glycan array binding signal (z-score),[39],-0.137
same,glycan array binding signal (z-score),[40],-0.117
same,glycan array binding signal (z-score),Neu5Ac(b2-6)GalNAc,-0.124
